Inconclusive results are not listed. A call without a number means that no potency is given here. The source made the active and inactive calls. The call rests on the fitted dose curve. Square brackets hold non-standard residues; d marks the D form. Peptide text beside a SMILES is read from it. pGlu = O=C1CC[C@@H](C(=O)O)N1
biological target: Beta-2 adrenergic receptor (Homo sapiens) (UniProt P07550); test: Adrenergic beta2 receptor (ADRB2) small molecule antagonists, cell-based qHTS assay (AID 1963592); conditions: CHO-ADRB2 cells, isoproterenol-stimulated cAMP HTRF ratio, 0.5 h; series mostly up to 92.4 µM; further: nearly all actives have a fitted effect of over 50% in size
Excerpt: U.S. Tox21 Program National Center for Advancing Translational Sciences [NCATS] Division of Preclinical Innovation [DPI] U.S. Environmental Protection Agency [EPA] National Institutes of Environmental Health Sciences [NIEHS] National Toxicology Program [NTP] U.S. Food and Drug Administration [FDA] Tox21 Assay Overview: Beta adrenergic receptors (Beta-ARs) belong to the G-protein coupled receptor (GPCR) superfamily, includes three subtypes - beta1, beta2, and beta3. Beta1-AR is the predominant receptor subtype expressed in the heart, and beta2-AR is expressed in the kidney, lung, blood vessel and in the heart, and beta3 is found in the adipocytes. Beta1 and 2 ARs couple to Gs protein and elevate cyclic adenosine mono phosphate (cAMP), which activates protein kinase A and leads to the downstream signaling responsible for the physiological actions. Beta-AR agonists or antagonists are the most prescribed therapeutic agents for heart failure and asthma, and these were one of the first target receptors for the rational drug design. Tox21 10K compound library was screened using the cAMP-Gs dynamic assay (Cisbio Bioassays, Shelton, CT) to identify agonists/antagonists of the Gs-coupled human adrenergic, beta2 receptor (ADRB2) in the CHO-ADRB2 cell line (Codex BioSolutions, Inc. Gaithersburg, MD), which stably over-expresses ADRB2. The principle of cAMP-Gs dynamic assay is based on HTRF technology, which facilitates the fluorescence resonance energy transfer (FRET) between donor Europium cryptate and acceptor d2-labeled cAMP. The cAMP generated within cells competes with the red acceptor, d2-labled cAMP, for binding to the monoclonal anti-cAMP-cryptate (Europium donor). An increase in intracellular cAMP leads to the disruption of FRET signal, and the signal is inversely proportional to the cAMP concentration. Propranolol HCl (Sigma-Aldrich, St. Louis, MO) was used as a positive control in the screening.
Tox21 Assay Protocol Summary: CHO-ADRB2 cells were dispensed at 1,000/well in 4uL assay medium into white/solid 1536-well plates (Greiner Bio-One North America Inc., Monroe, NC) using a Multidrop Combi dispenser (ThermoFisher Scientific, Waltham, MA). The assay plates were incubated at 37C and 5% CO2 for an overnight (18-20hr). Then positive control and test compounds dissolved in DMSO were transferred to the assay plates at 23nL using a Pintool station (Wako, San Diego, CA). Following the compound and positive control transfer, 1uL agonist-stimulation mix containing 1nM Isoproterenol HCl, 100uM IBMX and 25uM Ro-20-1724 was added to each well of the assay plates using BioRAPTR Flying Reagent Dispenser (FRD, Beckman Coulter, Brea, CA). The assay plates were incubated at room temperature for 0.5hr. Then 2.5ul each d2-labled cAMP and anti-cAMP-cryptate solutions were added separately to each well of the assay plates using an FRD and the assay plates were incubated at room temperature for 1hr. The fluorescence signal was measured at two different wavelengths (665nm and 615nm) using an Envision plate reader (Perkin Elmer, Shelton, CT). Data were expressed as the ratio of 665 nm/615 nm.
Potency means the concentration at half of the fitted maximal effect.

Sequence of Beta-2 adrenergic receptor (Homo sapiens) (P07550 whole entry, looked up): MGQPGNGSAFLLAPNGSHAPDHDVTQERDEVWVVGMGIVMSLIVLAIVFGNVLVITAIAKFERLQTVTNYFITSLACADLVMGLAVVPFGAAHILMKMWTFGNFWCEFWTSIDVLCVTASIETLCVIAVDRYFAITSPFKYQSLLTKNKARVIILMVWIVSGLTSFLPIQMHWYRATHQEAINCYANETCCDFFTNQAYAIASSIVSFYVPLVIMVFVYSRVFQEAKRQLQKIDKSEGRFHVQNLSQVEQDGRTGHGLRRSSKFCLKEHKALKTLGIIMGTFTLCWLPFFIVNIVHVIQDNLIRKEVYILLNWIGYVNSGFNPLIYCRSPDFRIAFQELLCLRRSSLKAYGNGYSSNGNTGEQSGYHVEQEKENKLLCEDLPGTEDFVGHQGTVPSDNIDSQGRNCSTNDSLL

| Compound | Potency | activity change, negative = inhibition |
| --- | --- | --- |
| NC(=O)N(O)[C@@H]1COc2cc(OCc3ccccc3)ccc21 | inactive |  |
| C=C(C)C1CCC(C)(O)CC1 (stereo not given) | inactive |  |
| O=C(O)CCCCCCCCCCCBr | inactive |  |
| OCC1CC=CCC1 (stereo not given) | inactive |  |
| CCNC(=O)[C@@H]1CCCN1C(=O)[C@H](CCCN=C(N)N)NC(=O)[C@H](CC(C)C)NC(=O)CNC(=O)[C@H](Cc1ccc(O)cc1)NC(=O)[C@H](CO)NC(=O)[C@H](Cc1c[nH]c2ccccc12)NC(=O)[C@H](Cc1cnc[nH]1)NC(=O)[C@@H]1CCC(=O)N1 ([pGlu]HWSYGLRP-NHEt) | inactive |  |
| N#CSCSc1nc2ccccc2s1 | inactive |  |
| C=CC(=O)OCCOc1ccccc1 | inactive |  |
| COC(=O)CC(=O)C(C)(C)C | inactive |  |
| C[C@H]1COc2c(C3(N)CC3)c(F)cc3c(=O)c(C(=O)O)cn1c23 | inactive |  |
| O=C(Cl)c1cc(C(=O)Cl)cc(C(=O)Cl)c1 | inactive |  |
| CN(C)CCOCCO | inactive |  |
| CCCCN(CCO)CCCC | inactive |  |
| CCCCN1C(=O)c2ccccc2C1=O | inactive |  |
| O=C(Nc1ccccc1)c1cc(Cl)ccc1O | 61.1 µM (active) |  |
| O=C(NCc1ncc(C(F)(F)F)cc1Cl)c1c(Cl)cccc1Cl | inactive |  |
| CC(C)(O)c1ccc(C(C)(C)O)cc1 | inactive |  |
| O=C(Nc1cccc(C(F)(F)F)c1)c1cc(Br)cc(Br)c1O | 61.1 µM (active) |  |
| CC(=O)OCC(=O)[C@H]1CC[C@H]2[C@@H]3CCC4=CC(=O)CC[C@]4(C)[C@H]3CC[C@]12C | inactive |  |
| N=C(N)N1CCc2ccccc2C1 |  | -8.55% [at 8.39 µM] (inactive) |
| Cc1cc(O)c2c(c1)C(=O)c1cc(O)cc(O)c1C2=O | inactive |  |

| Compound | Potency | activity change, negative = inhibition |
| --- | --- | --- |
| O=S(=O)(O)c1ccccc1/C=C/c1ccc(-c2ccc(/C=C/c3ccccc3S(=O)(=O)O)cc2)cc1 | inactive |  |
| Oc1ccc(C2(c3ccc(O)cc3)CC3CC2C2CCCC32)cc1 (stereo not given) | inactive |  |
| CCOc1ccc2c(c1)C(C)CC(C)(C)N2 (stereo not given) | inactive |  |
| Cc1nc(N)nc(N)c1-c1ccc(Cl)c(Cl)c1 | inactive |  |
| Cc1cccc(NC(=S)N(C)C)c1 | inactive |  |
| COC(=O)c1ccc(C(=O)OC)c(C(=O)OC)c1 | inactive |  |
| CC(=O)OCC=C(C)C | inactive |  |
| CC[C@]12CCCN3CCc4c(n(c5ccccc45)C(=O)C1)[C@@H]32 | inactive |  |
| CCCCCCCCCCCCSC#N | inactive |  |
| O=C1CCCCCCCCCCCCCCO1 | inactive |  |
| Cc1nnc(SCC2=C(C(=O)O)N3C(=O)[C@@H](NC(=O)Cn4cnnn4)[C@H]3SC2)s1 | inactive |  |
| O=C(NN1CCCC1)NS(=O)(=O)c1ccc(Cl)cc1 | inactive |  |
| CCO[C@@H]1O[C@H](C(COCc2ccccc2)OCc2ccccc2)[C@H](OCc2ccccc2)[C@H]1O (stereo not given in full) | inactive |  |
| CC[C@]1(O)C[C@H]2CN(CCc3c([nH]c4ccccc34)[C@@](C(=O)OC)(c3cc4c(cc3OC)N(C=O)[C@H]3[C@@](O)(C(=O)OC)[C@H](OC(C)=O)[C@]5(CC)C=CCN6CC[C@]43[C@@H]65)C2)C1 | inactive |  |
| CCc1c(C(=O)NN2CCCCC2)nn(-c2ccc(Cl)cc2Cl)c1-c1ccc(Br)cc1 | inactive |  |
| CC[N+](C)(CC)CCOC(=O)C1c2ccccc2Oc2ccccc21 | inactive |  |
| N#CCCCC(C#N)CCC#N (stereo not given) | inactive |  |
| C1CCCCCCCCCCC1 |  | 0.327% [at 19 µM] (inactive) |
| CC(C)(C)C1=CC(=O)C=C(C(C)(C)C)C1=O | inactive |  |
| CC(C)c1nnc2ccc(-c3ocnc3-c3cc(F)ccc3F)cn12 | inactive |  |

— PubChem BioAssay (Tox21)
